Hit rate of the full screen: of about 6,200 compounds, about 2,900 (47%) were called active. The set was probably picked from earlier hits. This is one part of the list. Unmarked numbers belong to inactive results. Cut-off read from the data, not from the text of the source: active = inhibition above about 50%; inactive = the rest.

The experiment is described as follows: Mycobacterium tuberculosis growth inhibition, primary screen (AID 1259343). To be noted: inhibition: at 10 µM, hits give high values; outcome: 10 uM.
Usually inhibition stands for the change of the read-out against control, counted positive when it falls. Regarding `Clc1ccc(C2=Nn3c(nnc3C3CCCCC3)SC2)c(Cl)c1`, the inhibition was -20.9%.

In the case of `FC(F)(F)C1CCCN(c2nsc3ccccc23)C1` (stereo not drawn), the inhibition was 101% (active).

For the compound `COc1ccc(-c2nnc(SCC(=O)NC(C)(C)C)o2)cc1`, the inhibition is 38.2%.

As to `CC(C)n1c(CCC(=O)O)ccc1-c1ccc(Br)cc1`, the inhibition was 50.3% (active).

As to `NC1=NC(c2ccc(-c3ccccc3)cc2)n2c(nc3ccccc32)N1` (stereo not drawn), the inhibition was 26.9%.

With `CC1CCc2sc(-c3nnc(SCc4nc(-c5cccs5)no4)o3)cc2C1` (stereo not drawn), the inhibition is 5.99%.

For the compound `O=C(Cc1cccc(F)c1)NCc1ccc(Cl)s1`, the inhibition is 64.5% (active).

Regarding `CCOc1ccc(N=C(Nc2ccc(OCC)cc2)SC)cc1`, the inhibition was -1.39%.

In the case of `Cc1ccc(OCc2cc(C(=O)NCc3cc4ccccc4[nH]3)no2)cc1C`, the inhibition is 24.7%.

`Cc1c(C(=O)NCc2ccc(C(F)(F)F)cc2)sc(=O)n1Cc1ccc(F)cc1`: the inhibition was 20.5%.

As for `O=C1/C(=C/c2csnn2)CCOc2cc(Br)ccc21`, the inhibition is 32.8%.

Turning to `O=C(Cc1ccccc1)N1CCC(Cc2ccc(-c3ccccc3)cc2)CC1`, the inhibition is 72.6% (active).

Consider `Cc1cccc(CO[C@]2(C(=O)NCC3CCCO3)CC(OCc3ccc(F)cc3)[C@H](O)[C@H](O)C2)c1` (stereo partly drawn), for which the inhibition was -13%.

`O=C(CN1CCN(CCC23CC4CC(CC(C4)C2)C3)CC1)N1CCCCC1`: the inhibition was 9.26%.

With `COc1cccc(-c2cnnc(N3CCC(OCc4ccccc4)CC3)n2)c1`, the inhibition is 30.1%.

Consider `COc1cc(C(=O)C(C#N)C(=O)CC(C)(C)C)ccc1C` (stereo not drawn), for which the inhibition was 101% (active).

Regarding `FC(F)(F)c1nnc2sc(Cc3cccc4ccccc34)nn12`, the inhibition was 71.8% (active).

Regarding `FC(F)(F)c1cccc(C(OCCN2CCN(Cc3ccco3)CC2)c2ccccc2)c1` (stereo not drawn), the inhibition is -3.93%.

With `CCC(C)N=Cc1c(NCc2ccco2)nc2c(C)cccn2c1=O` (stereo not drawn), the inhibition is 4.74%.

On to `O=C1/C(=C\c2ccc(O)c(Cl)c2)CS(=O)(=O)C/C1=C/c1ccc(O)c(Cl)c1`, for which the inhibition is -0.82%.

`CC(C)Oc1ccc(-c2cc(C(=O)NN=Cc3cccs3)[nH]n2)cc1`: the inhibition was 68.8% (active).

For `Cc1ccc2nc(-c3ccc(NS(C)(=O)=O)cc3)sc2c1`, the inhibition was 29.5%.

For the compound `CCOC(=O)c1ccc(NC(=O)c2cc3cc([N+](=O)[O-])ccc3oc2=N)cc1`, the inhibition was 62.9% (active).

In the case of `Cc1nc2cc(NC(=O)CN(C)S(=O)(=O)c3ccc(F)cc3)ccc2o1`, the inhibition was 23.8%.

As to `CCCCSc1nnc2c(n1)OC=Nc1ccc(Br)cc1-2`, the inhibition is 82.3% (active).

For `Cc1ccc(OCC(O)Cn2c(C)cc(=O)n3ncnc23)cc1` (stereo not drawn), the inhibition was -1.37%.

Turning to `COc1ccnc(NC2CCC(c3ccccc3)CC2)n1` (stereo not drawn), the inhibition is 68.9% (active).

On to `c1ccc2c(CCNc3ccc(Nc4ccncc4)cc3)c[nH]c2c1`, for which the inhibition is 72.8% (active).

`O=C1C(=O)N(C2CCCC2)C(=O)N1CC1CCCCC1`: the inhibition is -11.3%.

For the compound `Cc1ccc(C2CC(c3cccc(F)c3)=NN2C(=O)CN2CCC(Cc3ccccc3)CC2)cc1` (stereo not drawn), the inhibition is 42.1%.

As to `O=S(=O)(Nc1ccc(Cl)cc1)c1ccc(Cl)s1`, the inhibition is -18.5%.

As for `O=C(O)c1cccc(=O)n1CCOc1ccccc1Cl`, the inhibition was 53.1% (active).

For the compound `Cc1ccc(OCC(=O)Nc2cc(-c3ccco3)nn2-c2nc(C)c(C)c(=O)[nH]2)cc1`, the inhibition was 101% (active).

For the compound `Cc1nc(-n2nc(-c3ccco3)cc2NC(=O)CC(C)C)[nH]c(=O)c1C`, the inhibition was 101% (active).

In the case of `S=C(NCC1CCCCC1)Nc1ccccc1Cl`, the inhibition is 89.6% (active).

For `CN(C(=O)c1cc(Cl)sc1Cl)c1ccc(-c2onc3c2CCc2ccccc2-3)cc1`, the inhibition was 35.5%.

For the compound `O=C1NC(=O)C(=Cc2cc(Br)c(Sc3ccc(Cl)cc3)o2)S1`, the inhibition is 85.2% (active).

Turning to `Cc1csc(Nc2ccc(Cl)cc2)[n+]1-c1ccc(Cl)cc1`, the inhibition was 16%.

For the compound `Cc1ccc(-c2c[nH]n3c(=O)cc(C(C)(C)C)nc23)cc1`, the inhibition was 98.8% (active).

On to `Cc1cccc(C)c1NC(=O)C[N+](C)(C)C`, for which the inhibition is 65.2% (active).

Regarding `Cc1c[nH]c(=O)n1-c1ccc(C(=O)N2CCCC2c2ccccc2)cc1` (stereo not drawn), the inhibition is -8.28%.

For `COc1ccc(-n2ccnc(SCc3ccc(F)cc3)c2=O)cc1`, the inhibition is 76.6% (active).

For the compound `CCc1ccc(C(C)NC(=O)CCl)cc1` (stereo not drawn), the inhibition is 68.1% (active).

Regarding `COc1ccc(-c2c(C)nn3c(NCCc4ccccc4)cc(C)nc23)cc1OC`, the inhibition is 65.5% (active).

Turning to `O=C(CSc1nnc(Cc2cccs2)n1C1CC1)N1CCOC1=O`, the inhibition was -19.6%.

Turning to `N#Cc1ccc(CNc2ccc(F)cc2Cl)cc1`, the inhibition is -56.2%.

As to `S=P(NN=C1CCSC1)(c1ccccc1)c1ccccc1`, the inhibition is 62.1% (active).

Regarding `O=C(Nc1cccc(-c2cccc(Cl)c2)c1)C1CCN(C(=O)c2ccccc2)CC1`, the inhibition is 85.9% (active).

Consider `COC(=O)C1=C(C(=O)OC)SC(=C2C(=S)C(C)(C)Nc3ccccc32)S1`, for which the inhibition is 27.1%.

With `Cc1oc2cc(OC(C)C)ccc2c(=O)c1Oc1ccccc1`, the inhibition is 8.96%.

In the case of `OC1(c2ccc(OCc3ccccc3)cc2)CCOCC1`, the inhibition is 30.5%.

For the compound `Brc1ccc(OCc2nnc(-c3cccs3)o2)cc1`, the inhibition was 42.8%.

In the case of `CCCc1cc(=O)[nH]c(-n2nc(C)cc2NC(=O)/C=C/c2cc(OC)c(OC)c(OC)c2)n1`, the inhibition is 99.8% (active).

For the compound `CCCCc1ccc(NC(=O)CNc2ccccc2C(C)=O)cc1`, the inhibition was 90.7% (active).

With `CCOc1ccc(Oc2ccc(NC(C)=O)cc2)cc1`, the inhibition was -0.29%.

Regarding `COc1ncc(CN2CCCC(CCc3ccccc3C(F)(F)F)C2)cn1` (stereo not drawn), the inhibition is 77.6% (active).

Consider `CC(NC(=O)CN(C)CC(=O)Nc1ccc(Cl)c(Cl)c1)c1ccco1` (stereo not drawn), for which the inhibition was 86.6% (active).

In the case of `Cc1nn2c(-c3cccc(C(F)(F)F)c3)cc(C(=O)O)nc2c1-c1ccccc1`, the inhibition is 89.3% (active).

In the case of `Cc1cc(=O)[nH]c(-n2nc(C)cc2NC(=O)c2cccc3ccccc23)n1`, the inhibition was 101% (active).

For the compound `COCC(C)NC(=O)C12CCC(C)(C(=O)O1)C2(C)C` (stereo not drawn), the inhibition is 100% (active).

On to `O=S(=O)(NCCC1=CCCCC1)c1cccc2nonc12`, for which the inhibition is -1.1%.

As to `CCN(CC)c1cc(C)nc(Nc2ccc(NC(=O)c3cccc4ccccc34)cc2)n1`, the inhibition was 93.6% (active).

Turning to `O=[N+]([O-])c1ccc(CON=Cc2ccc(Cl)cc2Cl)cc1`, the inhibition is -5.39%.

On to `NC(=S)Cc1nc2ccccc2[nH]1`, for which the inhibition is 98.2% (active).

As for `NC(=S)Nc1cccc(Br)c1`, the inhibition was 32.7%.

Regarding `Cc1cc2c(=O)n(Cc3ccco3)c(SCC(=O)c3cccs3)nc2s1`, the inhibition was 85.2% (active).

For `C=CCN1C(=O)C(=O)N(CC2CCCCC2)C1=O`, the inhibition is 43.2%.

As to `CCn1nnc2c(=O)n(CC(=O)c3ccc(OC)cc3)cnc21`, the inhibition was 77.2% (active).

For the compound `O=C(c1cnn(-c2ccc(F)cc2)c1)c1ccccc1O`, the inhibition was 42.7%.

In the case of `COc1c(F)c(F)c(C(=O)C2C(=O)C=C(c3c(F)c(F)c(OC)c(F)c3F)OC2=O)c(F)c1F` (stereo not drawn), the inhibition was 36.4%.

Consider `N#Cc1cccc(C(=O)NCc2cccc(-c3ncc(-c4ccc(F)cc4)[nH]3)c2)c1`, for which the inhibition was 81.2% (active).

For the compound `O=C(Nc1ccc2ccccc2n1)C1CC2CCC1C2` (stereo not drawn), the inhibition is 45.8%.

`CC1CCN(C(=O)c2ccc(-c3ccc(F)c(F)c3)s2)CC1`: the inhibition was 65.3% (active).

With `FC(F)(F)c1ccc(Oc2ccc3c(C4CC4)noc3n2)cn1`, the inhibition is 92.3% (active).

For the compound `CC(=O)CCc1ccc(OCCCOc2ccc(Cl)c3cccnc23)cc1`, the inhibition was 69.7% (active).

Consider `OCCn1c(CSc2nc3ccccc3o2)nc2ccc(Cl)cc21`, for which the inhibition was -42.1%.

On to `CC(C)C1=CC2=CC[C@H]3[C@](C)(CO)CCC[C@]3(C)C2CC1` (stereo partly drawn), for which the inhibition was 82.5% (active).

As for `O=S(=O)(Oc1ccc2ccccc2c1Cl)N1CCCCC1`, the inhibition is 0.9%.

For the compound `O=S(=O)(Nc1nc2ccccc2nc1Nc1ccc2c(c1)OCO2)c1cccc2nsnc12`, the inhibition was -10.2%.

With `FC(F)(F)c1ccc(Nc2cnn(Cc3ccccc3)c2)nc1`, the inhibition is 58.1% (active).

With `CC(C)=CCCC(C)[C@@H]1CC[C@]2(C)C3=C(CC[C@@]12C)C1(C)CC[C@H](O)C(C)(C)C1CC3` (stereo partly drawn), the inhibition is 49.1%.

With `COC(=O)c1ccc(CN(Cc2cccc(OC)c2OC)C2CC2)o1`, the inhibition is 83.8% (active).

Take `CC1CC(N2CCN(c3nccs3)CC2)C(=O)O1` (stereo not drawn): the inhibition is 2.21%.

For the compound `Cc1ccc(C=NNC(=S)NC2CCCCC2)o1`, the inhibition is 101% (active).

Turning to `CCCc1cc(=O)[nH]c(SCCOc2ccc(OCC)cc2)n1`, the inhibition was -6.11%.

Regarding `Cc1cc(C)nc(Nc2nc(C(N)Cc3ccc(C(F)(F)F)cc3)cs2)n1` (stereo not drawn), the inhibition was 79.2% (active).

With `COCCN=c1scc(-c2ccc(OC(F)F)cc2)n1N=CC1CC2C=CC1C2` (stereo not drawn), the inhibition is 101% (active).

Take `O=[N+]([O-])c1ncc[nH]1`: the inhibition is 43.1%.

`c1ccc(C2=NN(c3ccccc3)CC2)cc1`: the inhibition was -38.3%.

As for `CN(c1cccc(O)c1)S(=O)(=O)c1ccc2c(c1)OCCCO2`, the inhibition was 52.4% (active).

Turning to `CNC(=O)Cc1ccc(-c2cc(OC)ccc2F)cc1`, the inhibition is 57.2% (active).

Turning to `CCc1ccc(CN(C)C(=O)c2cc(COc3ccc(-n4cncn4)cc3)on2)cc1`, the inhibition was 36.7%.

In the case of `C=CCc1ccc(OCCOc2ccc(F)cc2)c(OC)c1`, the inhibition is -4.29%.

With `O=c1[nH]cc(CNCc2ccccc2)c(=O)[nH]1`, the inhibition was 101% (active).

As to `CN(C)C(=O)n1nnnc1Cc1ccc(-c2ccccc2)cc1`, the inhibition is 39.2%.

Regarding `N#Cc1ccc(NC2CCN(c3ncccn3)CC2)cc1C(F)(F)F`, the inhibition is 26.1%.

Turning to `O=C(NS(=O)(=O)C1CCCC1)c1ccc(F)c(F)c1`, the inhibition was 25.9%.

As to `COc1ccc(C=C2SC(=S)NC2=O)cc1F`, the inhibition is 86.7% (active).
